Screens as filed in PubChem BioAssay.
The list is not random: actives were taken first. Their share in the collection is about 15%.
SARS PLpro yeast = blocks SARS-CoV papain-like protease in a yeast assay; S. cerevisiae expressing SARS-CoV PLpro, growth rescue; Potency, µM (doses to about 32.9 µM), inactives show at the top dose activity, positive = growth rescue, actives largely listed as activators; actives 0.19% (n = 330,000); calls by dose curve; note: potency is the fitted concentration of half-maximal effect; 0% is about no effect; nearly all actives have a fitted effect of over 55% in size
Pf growth 96h = inhibits malaria parasite growth, 96 h | P. falciparum luciferase reporter growth, 96 h | Potency, µM (doses to about 28.7 µM), for inactives: at the highest dose activity change, negative = inhibition, actives largely listed as inhibitors | actives 6.9% (n = 320,000) | AID 504834; note: potency is the fitted concentration of half-maximal effect; % is set by controls: 0 for no effect and ±100 for the full control effect
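Compounds incubated with erythrocytes infected by luciferase-expressing P. falciparum (2% hematocrit, 0.05% parasitemia final) for 96 hours, 37 C in 5% CO2. Growth inhibition scored as decreased luciferase luminescence.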
HCMV antiviral = inhibitors of human cytomegalovirus; HFF cells, HCMV-luciferase reporter, 72 h; active compounds read low; activity change, negative = inhibition, % at 57.5 µM; actives 4.5% (n = 410,000); in the data active = activity change below about -60%; inconclusive = no clear call, values can overlap the other calls; inactive = above about -39%; note: % is set by controls: 0 for no effect and ±100 for the full control effect
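Screen run at 2 compound doses on HFFs infected with reporter HCMV, MOI 1 PFU/cell. Luciferase activity from cell lysates at 72 h post infection gave inhibition relative to buffer-only and Salinomycin wells.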
Sm TGR inh = S. mansoni TGR enzyme inhibition; Q962Y6; Potency, µM (doses to about 114 µM), for inactives: top-dose activity change, negative = inhibition, actives largely listed as inhibitors; purified TGR, DTNB reduction, TNB absorbance 405 nm; actives 3% (n = 360,000); note: potency is the fitted concentration of half-maximal effect; % is set by controls: 0 for no effect and ±100 for the full control effect; nearly all actives have a fitted effect of over 60% in size
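Kinetic colorimetric format: TGR-catalysed, NADPH-driven DTNB reduction monitored via TNB absorbance. Enzyme dispensed at 20 nM; compound exposure 15 min at room temperature before reaction start.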
Pf growth 48h = inhibits P. falciparum growth in the first generation, 48 h. actives 5.9% (n = 310,000). AID 504832. Potency, µM (doses to about 28.7 µM), inactives show at the top dose activity change, negative = inhibition, most hits filed as inhibitors. P. falciparum luciferase growth in erythrocytes, 48 h; note: potency is the fitted concentration of half-maximal effect; % is set by controls: 0 for no effect and ±100 for the full control effect
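A one-generation exposure of luciferase-tagged malaria parasites in RPMI 1640/Albumax erythrocyte culture, 37 C and 5% CO2. Inhibition is inferred from decreased luminescence after adding detection reagent.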
HCV inhibitor = blocks hepatitis C virus. actives 3.4% (n = 340,000). Huh7.5.1 HCVcc-Cre infection, luciferase reporter, 44 h. AID 651820. Potency, µM (series often up to 41.8 µM), for the others: at the top dose activity change, negative = inhibition, actives largely listed as inhibitors; note: potency is the fitted concentration of half-maximal effect; % is set by controls: 0 for no effect and ±100 for the full control effect
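After 44 h co-culture of compound, cells and HCVcc-Cre (~0.5 moi), substrate is added for 15 min at room temperature and luciferase measured over 15 sec. Cells were seeded at 1,000/well and pre-cultured 4 h.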
* = called active by the depositor; ? = inconclusive; . = no result shown. Unless noted, calls come from the whole dose curve; as a rule, active = well fitted curve in the direction sought with a large enough effect; inconclusive = small, poorly fitted or top-dose-only effect, or another doubt; inactive = no such curve, though single readings can be large; an effect the other way counts as inactive or inconclusive.

SMILES	SARS PLpro yeast	Pf growth 96h	HCMV antiviral	Sm TGR inh	Pf growth 48h	HCV inhibitor
CCOP(=O)(OCC)C1NC(=O)N(c2ccccc2)C1=O (configuration not stated)	0%	?	-25	10%	2%	15%
COCCNc1oc(/C=C/c2cccc(OC)c2)nc1S(=O)(=O)c1ccccc1	.	.	60	.	.	.
CCCCNc1c(-c2ccc(-c3ccc(C(C)=O)cc3)c(OC)c2)nc2cc(C)ccn12	-31%	.	-93*	.	.	?
CNc1cc(CSc2ccc(Cl)cc2)nc(C)n1	3%	180%	45	-1%	173%	18%
O=C(Nc1ccc(Cl)cc1Cl)c1cc(S(=O)(=O)N2CCC3(CC2)OCCO3)ccc1F	.	.	4	0%	.	.
CCOC(=O)c1ccccc1NC(=O)CSc1nnc(Cc2cccn2C)n1-c1ccc(F)cc1	-6%	59%	23	-3%	?	16%
Fc1ccc(-n2ncc3c(NC4CCCCCC4)ncnc32)cc1	.	.	-28	23%	.	.
CC(C)(C)c1ccc(NC(=O)c2ccc3c(c2)S(=O)(=O)c2ccccc2C3=O)cc1	.	.	21	.	.	10%
COc1ccc(Br)cc1CNC(=O)CSc1cc(=O)n(C)c2ccccc12	.	.	18	8%	.	.
O=C(Nc1nccs1)c1cnc2sccn2c1=O	.	.	95	.	.	.
O=C(Nc1ccc(Oc2ccc(NC(=O)Nc3ccc([N+](=O)[O-])cc3)cc2)cc1)Nc1ccc([N+](=O)[O-])cc1	-5%	?	-95*	14%	?	5.6µM*
CCN(CC)CCCNC(=O)C1c2ccccc2C(=O)N(CCOC)C1c1ccc(F)cc1 (configuration not stated)	0%	13µM*	-30	10%	1%	-3%
O=C1NC(=Nc2ccccc2)/C(=C/c2ccco2)S1	-8%	?	-25	50µM*	?	11µM*
COCCNc1oc(/C=C/c2ccc(F)cc2)nc1S(=O)(=O)c1ccccc1	-4%	?	0	32µM*	?	-4%
CCN1CC2=C(OC(N)=C(C#N)C2c2cccs2)/C(=C/c2cccs2)C1 (configuration not stated)	0%	54%	2	35µM*	12µM*	22µM*
CCC(=O)Nc1ccc(NC(=O)/C=C/c2ccc(Cl)cc2)cc1	14%	9.3µM*	-15	2%	13%	11%
COC(=O)c1ccc(C2NC(=O)CCC2[N+](=O)[O-])cc1 (configuration not stated)	2%	13%	22	1%	6%	20%
Cc1c(C(=O)OCc2ccccc2)[nH]c2c1C(=O)CC(c1ccc(Cl)cc1)C2 (configuration not stated)	.	.	-69*	4%	.	.
NS(=O)(=O)c1ccc(CCNC(=O)c2cc(-c3ccc(Br)cc3)nc3ccccc23)cc1	1%	?	-88*	-3%	?	?
CCCn1c2ccc(/C(C)=N\O)cc2c2cc(/C(C)=N/O)ccc21	-1%	3%	45	-1%	?	13µM*
CCOc1cc(CNCCSc2nnnn2C)ccc1OCc1ccc(Cl)cc1Cl	.	.	-99*	1%	.	.
O=c1ccn([C@@H]2O[C@H](CNCc3ccccc3OCc3ccc(Cl)cc3Cl)[C@@H](O)[C@H]2O)c(=O)[nH]1	.	.	-30	.	.	.
Cc1cc2nc3ccc(=[N+](C)C)cc-3sc2cc1N	-3%	0.033µM*	.	?	0.037µM*	3.2µM*
CCCNC(=O)c1c(N)n(Cc2ccco2)c2nc3ccccc3nc12	-16%	.	.	-7%	?	-26%
COc1ccc(N=C2NC(=O)/C(=C\C=C\c3ccccc3)S2)cc1	1%	-1%	-25	6%	?	-25%
SMILES	SARS PLpro yeast	Pf growth 96h	HCMV antiviral	Sm TGR inh	Pf growth 48h	HCV inhibitor
CCCN(CCC)C(=O)C(c1ccccc1)C1(O)CCCCC1 (configuration not stated)	.	.	25	.	.	-8%
CN(c1ccc(OCC(=O)N2CCN(C/C=C/c3ccccc3)CC2)cc1)S(=O)(=O)c1cccs1	0%	?	-82*	?	9.3µM*	11µM*
COc1ccc(Cl)cc1NC(=O)Nc1cnccn1	2%	?	-85*	2%	?	?
CCOc1ccc(CCNC(=O)COC(=O)c2ccc3c(c2)OCCO3)cc1OCC	4%	?	-15	9%	?	-13%
COc1ccc(CNC[C@H]2O[C@@H](n3ccc(=O)[nH]c3=O)[C@H](O)[C@@H]2O)cc1	.	.	13	.	.	.
COc1ccc(N2CCN(C(=O)c3cc4c(-c5ccc(Cl)cc5)nn(C)c4s3)CC2)cc1	3%	?	38	4%	.	14%
C[C@H](CO)N1C[C@H](C)[C@@H](CN(C)S(=O)(=O)c2cn(C)cn2)Oc2ccc(NC(=O)C3CCCCC3)cc2C1=O	1%	.	-18	.	.	47%
Cc1cc(N2CCN(C(=O)c3ccco3)CC2)nc(-c2ccccc2)n1	-20%	18%	17	45µM*	?	?
CCOC(=O)C1=CCN(S(=O)(=O)c2ccccc2C)C1c1cccc(Cl)c1 (configuration not stated)	.	.	-10	.	.	.
CC(=O)Nc1cccc(Oc2ccc3c(c2)C(=O)NC3=O)c1	-1%	37%	-6	-30%	17%	24%
CSc1ccccc1C(=O)N(C)C(c1ccccc1)c1ccccc1	-8%	10µM*	-20	4%	?	?
COc1nc(OC)nc(N2CCC(C(=O)NCc3ccco3)CC2)n1	0%	11%	14	3%	-15%	22%
O=C(N/N=C/c1cc(Br)ccc1O)c1ccccc1Cl	.	9.3µM*	-65*	8%	?	?
CSc1oc(-c2ccco2)nc1S(=O)(=O)c1ccc(F)cc1	18%	?	1	45µM*	-13%	-1%
COc1ccc2nc(C)cc(SCC(=O)N/N=C/c3cccc4ccccc34)c2c1	1%	?	-68*	-1%	?	10µM*
CCCCC(=O)NC(c1ccc(OC)c(OC)c1)c1c(O)ccc2ccccc12 (configuration not stated)	1%	12µM*	19	0%	?	-13%
O=C(CSc1nc(=O)[nH]c2c1CCC2)NCc1ccc(Cl)cc1	.	.	-2	2%	.	.
Cc1ccc2c(c1)sc1nc(-c3cc4ccccc4oc3=O)cn12	.	.	-79*	?	.	.
COc1ccc(C(=O)c2ccc(OC)c(OC)c2OC)cc1	.	.	-14	.	.	?
CN(C)S(=O)(=O)Oc1cccc(C(=O)Nc2ccccc2Cl)c1	0%	16%	9	11%	66%	-9%
